# GDH-TPI counter: inhibits GDH-TPI coupling enzymes, artifact for Mtb FBA screen; GDH-TPI coupled enzyme counterscreen, NADH absorbance; inhibition, % at 4.8 µM; hit rate 1.2% among 360,000; AID 588335; in the data active means inhibition above about 30%;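 further: 0% = DMSO wells and 100% = wells lacking the enzyme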
# FBA Mtb inh: inhibitors of M. tuberculosis fructose-bisphosphate aldolase; P9WQA3; purified M. tuberculosis FBA, fluorescence read-out; inhibition, % at 1 µM; hit rate 2.3% among 360,000; in the data active means inhibition above about 27%;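 further: 0% = vehicle and 100% = reference inhibitor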
# Target sequence (P9WQA3 whole entry, looked up): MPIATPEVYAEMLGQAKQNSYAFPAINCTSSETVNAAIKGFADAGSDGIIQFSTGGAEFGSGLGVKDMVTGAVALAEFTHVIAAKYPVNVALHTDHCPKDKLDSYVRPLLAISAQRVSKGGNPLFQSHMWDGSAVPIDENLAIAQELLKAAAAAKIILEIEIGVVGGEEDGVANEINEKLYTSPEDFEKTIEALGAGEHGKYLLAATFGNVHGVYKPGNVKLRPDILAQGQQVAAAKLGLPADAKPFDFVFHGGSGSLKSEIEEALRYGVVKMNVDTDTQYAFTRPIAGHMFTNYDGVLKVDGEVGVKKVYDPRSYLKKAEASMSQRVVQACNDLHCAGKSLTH
# TcdB inh: inhibitors of Clostridioides difficile toxin B glycohydrolase; P18177; TcdB glycohydrolase enzymatic assay, plate reader; inhibition, % at 9.99 µM; hit rate 0.24% among 350,000; AID 652162; in the data active means inhibition above about 10%
# Yp Topo-I inh: Y. pestis Topo-I inhibition via cleavage products | activity, % at 10 µM | Y. pestis Topo-I cleavage product accumulation, plate reader | AID 504884 | hit rate 0.064% among 360,000; in the data active means activity above about 50%, passing the limit was not always enough
# PrPC surface inh: reduces human prion protein on the cell surface. P04156. cell surface PrPC, TR-FRET read-out. inhibition, % at 13.8 µM. hit rate 0.43% among 370,000. AID 720596; in the data active means inhibition above about 24%; further: 0% = median of the test wells and 100% = reference compound wells
# * = called active by the depositor; x = no result shown; + = active, no number. In the library only some 3.2% were active in any assay of this set; here they are far more common.
SMILES,GDH-TPI counter,FBA Mtb inh,TcdB inh,Yp Topo-I inh,PrPC surface inh
COc1ccc(C2=NN(C(=O)c3ccco3)C(c3cccs3)C2)cc1OC (stereo unspecified),38*,-2,2,3,5
O=C(C[C@@H]1C[C@@H]2c3cc(NC(=O)NC4CCCCC4)ccc3O[C@@H]2[C@H](CO)O1)NCc1ccccn1,x,x,-1,x,x
c1ccc2c(c1)C1=NCCN1c1ccccc1-2,8,73*,1,-10,9
COc1cc(/C=N/NC(=O)c2cc(C3CC3)[nH]n2)ccc1O,44*,-3,4,-5,-2
Cc1ccc(S(=O)(=O)N(C)C[C@@H]2OCCCC[C@H](C)Oc3ccc(N(C)C)cc3C(=O)N([C@@H](C)CO)C[C@@H]2C)cc1,x,x,-7,x,x
O=C(Nc1ccccc1[N+](=O)[O-])C1=C(O)CCn2c1nc1ccccc12,39*,1,x,9,2
COc1ccc(NC(=O)N[C@H]2CC[C@@H](CCn3cc(-c4ccc(F)cc4)nn3)O[C@H]2CO)cc1,x,x,-3,x,x
CC1=N/C(=C\c2ccc(OC(C)C)cc2)C(=O)N1c1ccc(C(=O)O)cc1,33*,1,1,9,-1
CCNC(=O)C[C@@H]1CC[C@H]2[C@H](COc3ccc(NC(=O)Cc4ccccc4)cc3C(=O)N2C)O1,x,x,0,x,x
COc1cc2nc(CN3CCN(S(=O)(=O)c4ccccc4)CC3)[nH]c(=O)c2cc1OC,3,-3,1,5,6
C(=N\Nc1cc(N2CCCCC2)ncn1)/c1ccco1,42*,-2,0,2,-3
C#CC1(O)CCC2C3CCC4=CC(=O)CCC4=C3C=CC21C (stereo unspecified),42*,14,-1,9,-5
COCCNC(=O)c1cc2c3ccccc3n(C)c2s1,47*,3,x,23,0
O=C(COc1ncnc2ccccc12)NCCc1ccc(F)cc1,-7,-2,13*,-4,2
c1coc(-c2nnc3n2C2(CCCC2)Cc2ccccc2-3)c1,11,6,x,2,-5
O=C(NCC1CC1)[C@@H]1[C@@H](CO)[C@@H]2Cn3c(ccc(/C=C/c4ccccc4)c3=O)[C@H]1N2C(=O)C1CC1,x,x,-1,x,x
Cc1cc(=O)[nH]c(N/N=C/CCc2ccccc2)n1,8,1,1,0,-2
CN1CCN(C(=O)c2cc3c(=O)n4ccccc4nc3s2)CC1,10,+,1,3,-15
CCNC(=O)[C@@H]1[C@@H](CO)[C@@H]2Cn3c(ccc(/C=C/c4ccccc4)c3=O)[C@H]1N2C(=O)c1ccncc1,x,x,1,x,x
Cc1ccc(NC(=O)CSc2ccccc2)cc1S(=O)(=O)N1CCCCC1,-9,2,2,20,11
COc1ccccc1/C=N\Nc1cn[nH]c(=O)c1Cl,25,3,1,-10,-17
Cc1ccn2c(C(=O)N/N=C\c3cccs3)c(C)nc2c1,62*,0,x,-1,-5
S=C(NCCN1CCOCC1)N/N=C/c1cccs1,35*,3,1,1,-1
CCNC(=O)[C@H]1[C@H](CO)[C@H]2Cn3c(ccc(-c4ccccc4)c3=O)[C@H]2N1Cc1ccc2c(c1)OCO2,x,x,2,x,x
COc1ccc2oc(=O)cc(C)c2c1,8,21,x,-2,-7
SMILES,GDH-TPI counter,FBA Mtb inh,TcdB inh,Yp Topo-I inh,PrPC surface inh
COc1ccc(S(=O)(=O)Nc2ccc3c(c2)C(=O)N([C@H](C)CO)C[C@@H](C)[C@H](CN(C)Cc2ccc(C(=O)O)cc2)OCCCC[C@@H](C)O3)cc1,x,x,0,x,x
CCC(=O)N(C)C[C@H]1Oc2cc(-c3cccc(F)c3)ccc2S(=O)(=O)N([C@@H](C)CO)C[C@@H]1C,x,x,0,x,x
O=c1c2ccccc2[nH]c2ccccc12,4,139*,0,3,-7
CCN(CC)c1ccc(/C=N/NC(=O)c2cccc(N3CCCC3=O)c2)cc1,31*,-1,0,15,7
COc1ccccc1-c1cc(C(=O)N/N=C/C=C/c2ccccc2[N+](=O)[O-])c2ccccc2n1,31*,1,x,-2,1
Cc1ccc(/C=C/C(=O)OCC(=O)N(CC(C)C)c2c(N)n(Cc3ccccc3)c(=O)[nH]c2=O)o1,42*,0,1,-14,-7
O=C(O)Cn1c2ccccc2c2nc3ccccc3nc21,32*,-2,x,1,x
COc1ccc2c3c(n(C)c2c1)[C@H](CO)N(C(=O)C1CCCC1)CC31CCN(C(=O)CN(C)C)CC1,x,x,1,x,x
CCOC(=O)N(C)C[C@@H]1OCc2ccccc2-c2ccccc2C(=O)N([C@H](C)CO)C[C@H]1C,x,x,0,x,x
CN(C)CCCNC(=O)C[C@@H]1CC[C@H]2[C@@H](COC[C@H](O)CN2CC2CCCCC2)O1,x,x,1,x,x
COc1cc(/C=C/C(=O)OCC(=O)NC(=O)NC(C)C)ccc1OCC#N,9,15,x,1,-6
CCCCC(CC)COC(=O)c1ccccc1C(=O)OCC(CC)CCCC (stereo unspecified),10,1,1,61*,-3
COc1cc(Cn2c3ccc(NC(=O)CC(C)(C)C)cc3c(=O)n2C)ccc1F,18,178*,1,-7,6
O=S(=O)(N[C@@H]1CC[C@@H](CCn2cc(-c3ccccn3)nn2)O[C@H]1CO)c1cccc(F)c1,x,x,-1,x,x
COCC#Cc1cnc2c(c1)C(=O)N([C@@H](C)CO)C[C@H](C)[C@@H](CN(C)C(=O)CCN1CCCCC1)O2,x,x,0,x,x
Cc1cccc(NC(=O)c2ccc(N3CCCCC3)c([N+](=O)[O-])c2)n1,15,-4,x,1,-2
CCOc1ccc(-n2nc3ccc(NC(=O)CC)cc3n2)cc1,8,+,0,5,-2
COc1ccc(-c2nn(-c3ccccc3)cc2/C=N/N=C(N)N)cc1OC,-1,-1,x,5,-6
C/C(=N\NC(=O)c1ccc(N/N=C(\C)c2ccc(O)cc2)cc1)c1ccc(O)cc1,46*,2,1,-29,18
CC(O)C1C=CC=CC(=O)OC2CC3OC4C5OC5(C)CCC4(COC(=O)C4OC4(C)C(O)CO1)C2(C)C31CO1 (stereo unspecified),9,3,3,6,90*
COc1ccc(C2CC(c3ccccc3)=NN2c2ccc(N)cc2)cc1 (stereo unspecified),15,0,0,-13,-10
O=C(C[C@@H]1CC[C@H]2[C@@H](COC[C@@H](O)CN2Cc2cccc(F)c2)O1)NCCc1ccncc1,x,x,0,x,x
Cn1c(C(=O)N2COCC2(C)C)cc2c(=O)n3ccccc3nc21,-4,+,x,0,-7
CSc1nnnn1CCn1nnnc1SC,18,-3,x,-13,36*
O=C(O)CCCN1C(=O)/C(=C/c2ccncc2)SC1=S,38*,-4,-1,4,-1
O=c1[nH]c(/C=C\c2cccc(O)c2)nc(O)c1[N+](=O)[O-],35*,-7,1,2,-21
